Results on 17 compounds are retold here after ChEMBL document CHEMBL1961873, “Compounds: GSK PKIS; Assays: Nanosyn kinase panel” (2012).

The target in experiment [1] is High affinity nerve growth factor receptor (Homo sapiens) (UniProt P04629). The note with it: at 1 µM.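 Further: each value is the mean percent inhibition of TRKA.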
The target of experiment [2] is BDNF/NT-3 growth factors receptor (Homo sapiens) (UniProt Q16620). The conditions noted are these: at 0.1 µM.
The target is the same in experiment [3]. The note with it: at 1 µM.
Experiment [4] has as its target NT-3 growth factor receptor (Homo sapiens) (UniProt Q16288). The note with it: at 0.1 µM.
Experiment [5] shares this target. The conditions noted are these: at 1 µM.
In experiment [6] the target is T1, Tyrosine-protein kinase TXK (Homo sapiens) (UniProt P42681).
T1 sequence (whole entry): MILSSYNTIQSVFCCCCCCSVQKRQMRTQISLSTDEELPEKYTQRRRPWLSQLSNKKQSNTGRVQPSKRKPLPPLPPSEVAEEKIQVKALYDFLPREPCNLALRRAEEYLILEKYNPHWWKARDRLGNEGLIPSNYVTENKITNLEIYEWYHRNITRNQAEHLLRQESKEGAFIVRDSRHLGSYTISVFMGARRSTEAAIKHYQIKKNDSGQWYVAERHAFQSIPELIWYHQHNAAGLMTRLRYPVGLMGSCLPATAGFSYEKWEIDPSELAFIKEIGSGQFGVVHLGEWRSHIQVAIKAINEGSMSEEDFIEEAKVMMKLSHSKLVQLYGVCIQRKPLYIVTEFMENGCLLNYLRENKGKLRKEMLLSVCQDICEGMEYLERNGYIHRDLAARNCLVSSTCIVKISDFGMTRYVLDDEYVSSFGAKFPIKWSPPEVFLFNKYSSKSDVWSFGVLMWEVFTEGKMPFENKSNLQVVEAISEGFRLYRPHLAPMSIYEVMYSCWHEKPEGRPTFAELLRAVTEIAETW
The note with it: at 0.1 µM.

Experiment [7] concerns the target T1, Tyrosine-protein kinase TXK (Homo sapiens). The conditions noted are these: at 1 µM.
Experiment [8] concerns the target Non-receptor tyrosine-protein kinase TYK2 (Homo sapiens) (UniProt P29597). The note with it: at 0.1 µM.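 Further: each value is a mean of the inhibition readings.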
Experiment [9] has as its target T2, Aurora kinase A (Homo sapiens) (UniProt O14965).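 Further: each reported value is a mean percent inhibition of Aurora-A.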
T2 sequence (whole entry): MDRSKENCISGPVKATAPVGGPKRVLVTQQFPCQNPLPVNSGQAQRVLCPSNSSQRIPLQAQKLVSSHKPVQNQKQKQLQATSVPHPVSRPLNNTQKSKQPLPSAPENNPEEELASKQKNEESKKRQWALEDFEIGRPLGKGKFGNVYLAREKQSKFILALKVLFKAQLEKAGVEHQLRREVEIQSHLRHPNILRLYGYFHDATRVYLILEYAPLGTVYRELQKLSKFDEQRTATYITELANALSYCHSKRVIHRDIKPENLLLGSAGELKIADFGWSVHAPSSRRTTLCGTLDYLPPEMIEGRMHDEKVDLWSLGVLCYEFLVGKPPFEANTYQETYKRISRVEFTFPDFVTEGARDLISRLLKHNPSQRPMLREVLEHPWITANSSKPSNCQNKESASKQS
The note with it: at 0.1 µM.

The target of experiment [10] is T3, Dual specificity protein kinase TTK (Homo sapiens) (UniProt P33981).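 Further: reported figures are mean TTK inhibition at 1 µM.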
T3 sequence (whole entry): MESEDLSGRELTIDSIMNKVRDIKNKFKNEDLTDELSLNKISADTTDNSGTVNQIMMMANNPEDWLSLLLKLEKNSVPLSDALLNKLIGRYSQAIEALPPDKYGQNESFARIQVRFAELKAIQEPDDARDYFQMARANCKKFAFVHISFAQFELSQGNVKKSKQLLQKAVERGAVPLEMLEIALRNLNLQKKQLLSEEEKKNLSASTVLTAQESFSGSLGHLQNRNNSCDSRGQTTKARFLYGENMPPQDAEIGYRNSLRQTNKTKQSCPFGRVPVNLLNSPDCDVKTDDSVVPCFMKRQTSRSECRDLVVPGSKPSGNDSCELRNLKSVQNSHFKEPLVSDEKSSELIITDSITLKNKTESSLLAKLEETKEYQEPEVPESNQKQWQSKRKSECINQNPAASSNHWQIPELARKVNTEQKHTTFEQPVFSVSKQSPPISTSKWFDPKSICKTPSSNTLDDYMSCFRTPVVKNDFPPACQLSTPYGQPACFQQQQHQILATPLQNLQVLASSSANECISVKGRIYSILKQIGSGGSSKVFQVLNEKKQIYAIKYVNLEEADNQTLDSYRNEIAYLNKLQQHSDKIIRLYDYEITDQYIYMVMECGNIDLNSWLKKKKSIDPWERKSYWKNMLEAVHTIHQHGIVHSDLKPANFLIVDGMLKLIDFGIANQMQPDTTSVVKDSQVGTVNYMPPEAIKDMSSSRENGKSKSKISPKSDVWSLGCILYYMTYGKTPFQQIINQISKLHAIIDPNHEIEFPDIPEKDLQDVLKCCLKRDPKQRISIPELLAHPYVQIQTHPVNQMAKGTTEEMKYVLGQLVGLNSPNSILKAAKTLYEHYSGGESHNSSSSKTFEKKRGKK
The conditions noted are these: at 1 µM.

High affinity nerve growth factor receptor (Homo sapiens), sequence (P04629 33-796 limits assumed): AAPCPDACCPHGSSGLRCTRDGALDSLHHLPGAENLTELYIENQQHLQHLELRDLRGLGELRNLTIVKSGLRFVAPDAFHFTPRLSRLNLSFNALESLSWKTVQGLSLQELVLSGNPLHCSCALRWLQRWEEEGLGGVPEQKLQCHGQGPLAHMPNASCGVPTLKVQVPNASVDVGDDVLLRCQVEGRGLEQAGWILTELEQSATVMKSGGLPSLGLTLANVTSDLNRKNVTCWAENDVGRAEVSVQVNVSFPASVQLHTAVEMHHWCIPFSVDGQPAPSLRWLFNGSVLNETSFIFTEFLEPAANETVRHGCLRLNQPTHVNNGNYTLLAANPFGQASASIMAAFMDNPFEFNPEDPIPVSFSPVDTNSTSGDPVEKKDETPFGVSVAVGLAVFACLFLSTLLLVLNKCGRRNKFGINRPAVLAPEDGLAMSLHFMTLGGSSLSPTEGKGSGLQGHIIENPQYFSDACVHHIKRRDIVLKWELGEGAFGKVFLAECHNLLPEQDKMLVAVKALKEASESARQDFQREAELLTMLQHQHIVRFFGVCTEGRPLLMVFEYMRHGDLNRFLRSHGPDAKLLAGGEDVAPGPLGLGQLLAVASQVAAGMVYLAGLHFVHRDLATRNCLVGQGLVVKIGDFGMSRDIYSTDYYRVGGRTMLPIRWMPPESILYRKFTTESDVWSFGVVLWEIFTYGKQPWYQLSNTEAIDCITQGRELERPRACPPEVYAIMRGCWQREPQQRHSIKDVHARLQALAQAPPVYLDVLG
Non-receptor tyrosine-protein kinase TYK2 (Homo sapiens), sequence (P29597 whole entry): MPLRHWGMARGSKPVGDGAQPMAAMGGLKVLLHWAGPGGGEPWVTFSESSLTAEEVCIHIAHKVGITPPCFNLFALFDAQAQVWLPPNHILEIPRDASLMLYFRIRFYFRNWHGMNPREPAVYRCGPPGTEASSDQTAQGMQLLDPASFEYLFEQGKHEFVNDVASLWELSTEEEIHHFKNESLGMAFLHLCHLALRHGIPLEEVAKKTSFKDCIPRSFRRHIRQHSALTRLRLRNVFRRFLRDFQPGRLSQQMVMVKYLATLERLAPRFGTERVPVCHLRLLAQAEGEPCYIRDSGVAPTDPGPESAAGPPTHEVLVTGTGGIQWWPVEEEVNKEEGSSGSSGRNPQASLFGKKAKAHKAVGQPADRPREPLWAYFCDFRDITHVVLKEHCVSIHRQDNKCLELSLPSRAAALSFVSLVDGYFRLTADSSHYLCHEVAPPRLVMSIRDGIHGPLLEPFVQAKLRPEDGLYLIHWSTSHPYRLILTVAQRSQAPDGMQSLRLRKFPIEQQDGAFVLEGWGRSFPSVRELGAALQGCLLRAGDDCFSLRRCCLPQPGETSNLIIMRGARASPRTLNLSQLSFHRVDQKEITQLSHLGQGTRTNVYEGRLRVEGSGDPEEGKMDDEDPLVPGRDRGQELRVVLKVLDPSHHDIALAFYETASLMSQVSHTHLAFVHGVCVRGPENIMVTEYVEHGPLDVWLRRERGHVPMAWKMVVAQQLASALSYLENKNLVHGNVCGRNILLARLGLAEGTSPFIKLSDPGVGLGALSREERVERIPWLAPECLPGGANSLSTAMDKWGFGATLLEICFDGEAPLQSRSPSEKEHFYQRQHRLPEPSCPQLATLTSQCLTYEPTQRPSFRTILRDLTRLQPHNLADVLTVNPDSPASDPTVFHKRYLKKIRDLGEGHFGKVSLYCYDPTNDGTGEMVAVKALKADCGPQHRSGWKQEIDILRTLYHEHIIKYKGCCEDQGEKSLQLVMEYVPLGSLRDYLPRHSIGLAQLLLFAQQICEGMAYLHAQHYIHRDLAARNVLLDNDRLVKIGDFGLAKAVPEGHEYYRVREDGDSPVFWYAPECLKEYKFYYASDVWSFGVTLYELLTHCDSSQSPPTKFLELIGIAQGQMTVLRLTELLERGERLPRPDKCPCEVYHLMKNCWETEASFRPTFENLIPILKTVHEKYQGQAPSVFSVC
BDNF/NT-3 growth factors receptor (Homo sapiens), sequence (Q16620 32-822 limits assumed): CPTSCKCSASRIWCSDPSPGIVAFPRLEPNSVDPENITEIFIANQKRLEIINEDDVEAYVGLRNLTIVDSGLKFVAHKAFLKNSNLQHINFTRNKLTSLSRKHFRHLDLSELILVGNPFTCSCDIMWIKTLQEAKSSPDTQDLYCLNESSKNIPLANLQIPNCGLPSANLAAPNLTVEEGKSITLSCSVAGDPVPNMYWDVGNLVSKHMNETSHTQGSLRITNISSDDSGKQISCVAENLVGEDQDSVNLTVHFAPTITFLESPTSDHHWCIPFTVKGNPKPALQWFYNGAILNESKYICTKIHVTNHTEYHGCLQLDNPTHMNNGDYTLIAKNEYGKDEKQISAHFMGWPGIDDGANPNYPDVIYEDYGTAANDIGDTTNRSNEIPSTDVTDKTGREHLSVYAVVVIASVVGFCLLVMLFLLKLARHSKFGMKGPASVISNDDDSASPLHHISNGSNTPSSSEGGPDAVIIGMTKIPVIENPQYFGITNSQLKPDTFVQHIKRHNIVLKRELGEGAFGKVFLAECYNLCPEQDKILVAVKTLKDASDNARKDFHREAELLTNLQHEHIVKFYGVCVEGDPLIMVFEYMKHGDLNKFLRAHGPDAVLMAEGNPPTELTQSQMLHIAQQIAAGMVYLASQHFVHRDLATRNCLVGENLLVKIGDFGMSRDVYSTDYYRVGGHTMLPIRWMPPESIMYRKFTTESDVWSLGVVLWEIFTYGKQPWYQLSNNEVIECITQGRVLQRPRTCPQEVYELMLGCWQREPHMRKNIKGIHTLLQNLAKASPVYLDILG
NT-3 growth factor receptor (Homo sapiens), sequence (Q16288 32-839 limits assumed): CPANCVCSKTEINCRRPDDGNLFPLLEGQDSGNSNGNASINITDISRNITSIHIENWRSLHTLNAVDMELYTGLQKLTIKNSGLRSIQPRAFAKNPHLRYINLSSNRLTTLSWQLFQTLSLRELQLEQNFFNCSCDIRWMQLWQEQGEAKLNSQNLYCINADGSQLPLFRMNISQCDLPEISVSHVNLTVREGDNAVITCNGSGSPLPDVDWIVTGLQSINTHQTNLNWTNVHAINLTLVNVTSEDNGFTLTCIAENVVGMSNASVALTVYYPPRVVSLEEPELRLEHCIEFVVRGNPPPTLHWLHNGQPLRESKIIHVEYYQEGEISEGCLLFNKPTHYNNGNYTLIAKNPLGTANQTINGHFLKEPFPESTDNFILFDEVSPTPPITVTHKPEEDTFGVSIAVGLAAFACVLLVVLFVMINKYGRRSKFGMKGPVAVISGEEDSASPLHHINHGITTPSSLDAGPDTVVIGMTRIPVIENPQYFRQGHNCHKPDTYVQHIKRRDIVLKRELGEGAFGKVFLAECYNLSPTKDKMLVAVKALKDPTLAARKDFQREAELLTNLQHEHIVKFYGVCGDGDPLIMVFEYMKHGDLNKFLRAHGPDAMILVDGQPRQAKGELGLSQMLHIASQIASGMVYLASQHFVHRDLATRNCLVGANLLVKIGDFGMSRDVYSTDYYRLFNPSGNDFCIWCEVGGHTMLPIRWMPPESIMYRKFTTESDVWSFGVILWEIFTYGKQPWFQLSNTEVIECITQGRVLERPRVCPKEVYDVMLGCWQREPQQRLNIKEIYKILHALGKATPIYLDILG

In the case of `NS(=O)(=O)c1cccc(Nc2cc(-c3ccc(F)cc3)n[nH]2)c1`, the inhibition in [1] is 19.2%; in experiment [2] it was 4.73%; in [3], 26.1%; in [4], 6.62%; in experiment [5], 27.9%; in [6] it was 3.74%. Besides, the inhibition is 3.31% in experiment [7], -3.9% in [8] and 1.29% in [9].
Take `Cc1cc(Cl)cc2c1NC(=O)C2=NNc1ccc(S(N)(=O)=O)cc1`: the inhibition in [1] is 2.26%; in [2], 1.15%; in experiment [3] it was 4.46%; in experiment [4], 1.2%; in experiment [5], 3.59%; in [6] it was 2.77%. The inhibition is 3.71% in experiment [7], -5.56% in [8], 9.15% in [10] and 1.75% in [9].
Regarding `Cc1ccc2c(-c3ccnc(Nc4cccc(C(F)(F)F)c4)n3)c(-c3ccccc3)nn2n1`, the inhibition in [1] was determined as 7.09%; in [2] it was 4.09%; in [3] it was 5.15%; in [4], 2.41%; in experiment [5], 5.05%; in [6], 6.16%. Further, the inhibition was 17.2% in experiment [7], -1.28% in experiment [8], 10.6% in [10] and 1.82% in experiment [9].
With `N#Cc1cccc(Nc2nccc(-c3cnn4ncccc34)n2)c1`, the inhibition in experiment [1] came to 65.7%; in experiment [2], 24.3%; in [3], 75.3%; in experiment [4] it was 28.2%; in experiment [5], 87.5%; in [6], 5.32%. The inhibition in experiment [7] is 24.4%; in experiment [8], -4.17%; in experiment [10] it was 35%; in [9], 11.3%.
Consider `CCOc1nccc2c1nc(-c1nonc1N)n2CC`, for which the inhibition is 3.61% in [1]; -0.99% in experiment [2]; 5.51% in [3]; 1.31% in experiment [4]; 5.16% in experiment [5]; 4.89% in experiment [6]. Also, the inhibition in experiment [7] is 5.69%; in experiment [8], -0.93%; in experiment [10], 6.96%; in [9] it was 0.6%.
Take `CS(=O)(=O)CCNCc1nc(-c2ccc3ncnc(Nc4ccc(OCc5cccc(C(F)(F)F)c5)cc4)c3c2)cs1`: the inhibition in experiment [1] was 5.08%; in experiment [2] it was 2.33%; in experiment [3], 12.1%; in experiment [4], 1.39%; in experiment [5], 7.81%; in experiment [6], 6.88%. Also, the inhibition is 5.83% in [7], -3.62% in experiment [8], 2.16% in experiment [10] and 3.8% in experiment [9].
Regarding `NS(=O)(=O)c1ccc(Nc2cc(-c3cccc(O)c3)n[nH]2)cc1`, the inhibition was 10.5% in [1]; 5.48% in [2]; 12.6% in [3]; 5.55% in experiment [4]; 14.4% in experiment [5]; 2.77% in experiment [6]. Also, the inhibition in experiment [7] was 2.95%; in [8], -9.08%; in [10], 0.24%; in [9] it was 3.17%.
Turning to `Cc1cc(-c2ccccn2)cc(C)c1/C=C/c1cncc(-c2nn[nH]n2)c1`, the inhibition in [1] came out at 10%; in experiment [2], 3.94%; in experiment [3], 4.13%; in experiment [4] it was 1.49%; in [5] it was 2.54%; in experiment [6] it was 2.93%. Further, the inhibition in experiment [7] was 4.47%; in experiment [8], -2.23%; in [10], 9.95%; in [9], 1.9%.
Turning to `c1ccc(Cc2nc3ccc(Nc4ncnc5ccccc45)cc3[nH]2)cc1`, the inhibition was 0.18% in experiment [1]; 2.44% in experiment [2]; 3.35% in experiment [3]; -0.16% in experiment [4]; 2.9% in experiment [5]; 2.03% in experiment [6]. Moreover, the inhibition is 4.47% in experiment [7], -9.76% in experiment [8], 19% in [10] and 2.6% in experiment [9].
Regarding `O=C1Nc2ccc(-c3cccnc3)cc2C1=Cc1cc(Br)c(O)c(Br)c1`, the inhibition in experiment [1] turned out to be 12.8%; in experiment [2] it was 2.93%; in experiment [3], 12.2%; in [4] it was 4.91%; in experiment [5] it was 24.1%; in [6] it was 2.22%. Further, the inhibition in [7] was determined as 6.14%; in experiment [8] it was 0.81%; in [10], 7.48%; in experiment [9], 15.5%.
For the compound `Cc1ccc(Nc2ccnc(Nc3cccc(C(N)=O)c3)n2)cc1O`, the inhibition in [1] is 6.07%; in [2], 4.59%; in experiment [3], 21.6%; in experiment [4], 3.13%; in experiment [5], 11.5%; in experiment [6], 10.1%. The inhibition in experiment [7] was 43.7%; in experiment [8], -1.77%; in experiment [10] it was 16.3%; in experiment [9] it was 14.3%.
On to `Cc1ccc(NC(=O)CC2CC2)cc1-c1ccc(C(=O)NCC2CC2)cc1`, for which the inhibition in experiment [1] amounted to 1.04%; in experiment [2], 1.14%; in [3] it was 3.38%; in experiment [4] it was 2.32%; in [5] it was 4.16%; in experiment [6], 3.64%. The inhibition in experiment [7] is 5.85%; in [8], -4.51%; in [10], 7.66%; in experiment [9] it was 4.04%.
Turning to `CN(c1ccc(NC(=O)Nc2ccc(OC(F)(F)F)cc2)cc1)c1ccnc(Nc2cccc(S(N)(=O)=O)c2)n1`, the inhibition in experiment [1] was 90.5%; in [2], 34.7%; in [3] it was 82.6%; in experiment [4], 30.1%; in experiment [5] it was 87.1%; in experiment [6] it was -0.18%. The inhibition in experiment [7] is 8.63%; in [8], -1.91%; in experiment [10], 6.4%; in experiment [9] it was 7.93%.
For the compound `COc1cc2ncnc(Nc3ccc(C)c(O)c3)c2cc1OC`, the inhibition in [1] turned out to be 2.17%; in experiment [2], 3.65%; in experiment [3], 6.25%; in experiment [4], 1.67%; in [5] it was 7.05%; in [6], 8.65%. In addition, the inhibition in experiment [7] is 29.5%; in experiment [8] it was -5.98%; in experiment [10], 7.27%; in experiment [9], 2.56%.
With `COc1ccc(-c2nn3ncccc3c2-c2ccnc(Nc3cccc(C(F)(F)F)c3)n2)cc1`, the inhibition in experiment [1] is 3.94%; in [2] it was 1.95%; in experiment [3] it was 3.32%; in experiment [4], 2.64%; in experiment [5], 1.56%; in experiment [6], 0.17%. Also, the inhibition turned out to be 3.03% in experiment [7], 0.38% in experiment [8], 6.51% in [10] and 2.9% in experiment [9].
For the compound `COC(=O)Nc1nc2cc(Oc3ccc(NC(=O)Nc4cccc(Br)c4)cc3)ccc2[nH]1`, the inhibition in experiment [1] was 55.6%; in [2] it was 19.7%; in [3], 32.5%; in [4] it was 20.9%; in [5], 38.8%; in [6] it was 2.73%. Also, the inhibition in experiment [7] turned out to be 4.17%; in experiment [8], 0.49%; in experiment [10], 8.12%; in experiment [9], 0.95%.
For `NC(=O)c1cccc(Nc2nccc(Nc3cccc(F)c3)n2)c1`, the inhibition is 2.65% in experiment [1]; 1.46% in experiment [2]; 14.8% in [3]; -1.62% in [4]; 5.94% in experiment [5]; 6.53% in experiment [6]. Besides, the inhibition in [7] is 29%; in experiment [8], 3.52%; in experiment [10], 6.29%; in experiment [9], 14.9%.
